C diff HTS: blocks growth of Clostridium difficile; Clostridium difficile clinical isolate growth, OD600, 24 h; stronger effect = lower value; growth activity, negative = inhibition, % at 16 µg/mL (by protocol); 0.25% of 86,000 active;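 active = mean growth activity at or below -80% and every replicate also at or below -80%; inconclusive = mean at or below -80% but some replicate above -80%; inactive = mean growth activity above -80%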
Pf Dd2 growth: blocks growth of Plasmodium falciparum Dd2 parasites | P. falciparum Dd2 growth, SYBR Green, 72 h; stronger effect = lower value | activity change, % at 10 µM | 2.3% of 94,000 active; in the data active = activity change below about -80%; inconclusive = no clear call, values can overlap the other calls
T cruzi growth-1: blocks T. cruzi growth in NIH3T3 culture. inhibition, % at 8.34 µM. AID 624255. 5.9% of 77,000 active. T. cruzi beta-gal in NIH3T3, GalScreen luminescence, 90 h;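 active = mean inhibition above about 93%, with at least 55% of replicates each passing it, limit read from the data, passing the limit was not always enough; inconclusive = only one of those two conditions holds; inactive = neither condition holds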
T cruzi growth-2: inhibitors of T. cruzi proliferation; shares compounds with T cruzi growth-1; T. cruzi beta-gal in NIH3T3, GalScreen luminescence, 90 h; inhibition, % at 8.35 µM; 72% of 5,600 active; AID 651739;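 active = mean replicate inhibition above about 95% and at least 55% of replicates individually reaching it, limit read from the data; inconclusive = only one of the two criteria is met; inactive = neither criterion is met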
T cruzi growth-3: inhibitors of T. cruzi proliferation; 21% of 5,600 active; AID 651740; inhibition, % at 2.09 µM; shares compounds with T cruzi growth-1; T. cruzi beta-gal in NIH3T3, GalScreen luminescence, 90 h;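 active = mean inhibition above about 95%, with at least 55% of replicates also reaching it, limit read from the data; inconclusive = meets just one of the two conditions; inactive = meets neither condition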
3T3 cytotox: NIH/3T3 (mouse) viability loss; shares compounds with T cruzi growth-1; NIH/3T3 viability, CellTiter-Glo ATP luminescence, 90 h; cytotoxicity (signal decrease), % at 8.35 µM; 14% of 5,600 active;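 active = mean signal decrease across replicates above about 35% based on untreated-well scatter, with enough replicates individually passing, limit read from the data; inconclusive = no rule stated though some were filed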
NIH3T3 tox 2: NIH/3T3 (mouse) viability loss | shares compounds with T cruzi growth-1 | NIH/3T3 viability, CellTiter-Glo ATP luminescence, 90 h | inhibition, % at 24.9 µM | 56% of 5,600 active | AID 651744;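 active = mean loss of cell viability signal at or above a set limit, and enough replicates individually reaching it; inconclusive = meets only the mean limit or only the replicate share; inactive = meets neither condition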
Of the large screens only hits and unclear results are named; the others gave an inactive call (follow-up assays come after a bar, where shown). Rows were chosen to be rich in hits. Some 6.8% of all compounds tested hit in one or more screens of this group.

CCS(=O)(=O)N1CCCCN2[C@H](C1)[C@@H](c1ccc(-c3cccc(C#N)c3)cc1)[C@@H]2CO	none
C[C@@H]1CCCCO[C@H](CN(C)CC2CC2)[C@H](C)CN([C@@H](C)CO)C(=O)c2cc(NC(=O)Nc3cccc4ccccc34)ccc2O1	none
CO[C@@H]1CN(C)C(=O)c2cc(NC(=O)C3CCCC3)ccc2OC[C@@H](C)NC[C@@H]1C	none (no result: C diff HTS, Pf Dd2 growth)
Cc1noc(C)c1S(=O)(=O)N(C)C[C@@H]1OCCCC[C@H](C)Oc2ccc(NC(=O)CCCN(C)C)cc2C(=O)N([C@H](C)CO)C[C@@H]1C	none
CC=Cc1ccc2n(c1=O)C[C@@H]1[C@@H](CO)[C@H](C(=O)N3CCCCC3)[C@H]2N1C(=O)C1CC1 (mixture of isomers)	none
N#Cc1cccc(-c2ccc3c(c2)[C@@H]2[C@@H](CCN2Cc2cncnc2)[C@H](CO)N3)c1	T cruzi growth-1 112.0 | T cruzi growth-2 114.7 | T cruzi growth-3 inactive | 3T3 cytotox inactive | NIH3T3 tox 2 39.5
CO[C@H]1CN(C)C(=O)c2ccc(NS(=O)(=O)c3ccc(-c4ccccc4)cc3)cc2OC[C@@H](C)NC[C@@H]1C	none (no result: T cruzi growth-1)
COc1cccc(-c2ccc3c(c2)[C@@H]2[C@@H](CCN2C(=O)Cc2ccncc2)[C@@H](CO)N3)c1	T cruzi growth-1 inconclusive | T cruzi growth-2 100.7 | T cruzi growth-3 inactive | 3T3 cytotox inactive | NIH3T3 tox 2 inactive
CC(=O)N1[C@@H]2c3ccc(C4=CCCC4)c(=O)n3C[C@H]1[C@H](CO)[C@H]2C(=O)N[C@H](C)c1ccccc1	T cruzi growth-1 101.0 | T cruzi growth-2 inactive | T cruzi growth-3 inactive | 3T3 cytotox inactive | NIH3T3 tox 2 inactive
CNC[C@@H]1Oc2c(NC(=O)C3CC3)cccc2C(=O)N([C@@H](C)CO)C[C@@H]1C	none
Cc1cccc(S(=O)(=O)N2CC[C@@H]3[C@H](CO)N(C)c4ccc(-c5cccc(C#N)c5)cc4[C@@H]32)c1	none
C[C@@H]1CCCCO[C@H](CN(C)CC2CCCCC2)[C@@H](C)CN([C@H](C)CO)C(=O)c2cc(NC(=O)CCCN(C)C)ccc2O1	none
CO[C@@H]1CN(C)C(=O)c2ccc(NC(C)=O)cc2OC[C@H](C)N(Cc2ccc(F)cc2)C[C@H]1C	none (no result: C diff HTS)
O=C(c1cccnc1)N1CCCCN2[C@H](C1)[C@@H](c1ccc(C#Cc3cccnc3)cc1)[C@@H]2CO	none
CN(C)CC(=O)N1CCCCN2[C@H](C1)[C@@H](c1ccc(-c3cccnc3)cc1)[C@@H]2CO	none
COCC#Cc1cnc2c(c1)C(=O)N([C@H](C)CO)C[C@@H](C)[C@H](CN(C)C(=O)c1cnccn1)O2	none
O=C(NCCCN1CCOCC1)[C@@H]1[C@@H](CO)[C@@H]2Cn3c(ccc(C4=CCCC4)c3=O)[C@H]1N2	T cruzi growth-1 inconclusive | T cruzi growth-2 inactive | T cruzi growth-3 inactive | 3T3 cytotox inactive | NIH3T3 tox 2 inactive
Cn1cnc(S(=O)(=O)N2CCCCN3[C@@H](CO)[C@H](c4ccc(C#CC5CCCC5)cc4)[C@@H]3C2)c1	T cruzi growth-1 105.6 | T cruzi growth-2 inactive | T cruzi growth-3 inactive | 3T3 cytotox inactive | NIH3T3 tox 2 100.5
C[C@@H]1CN([C@H](C)CO)S(=O)(=O)c2ccc(-c3cccc(F)c3)cc2O[C@H]1CN(C)C(=O)c1cccc(F)c1	none
Cc1ccc(-c2ccc3c(c2)O[C@@H](CN(C)C(=O)C2CCCCC2)[C@H](C)CN([C@H](C)CO)S3(=O)=O)cc1	T cruzi growth-1 112 (no result: C diff HTS) | T cruzi growth-2 101 | T cruzi growth-3 inactive | 3T3 cytotox inactive | NIH3T3 tox 2 107
C[C@H]1CN([C@@H](C)CO)C(=O)Cc2cc(N(C)C)ccc2O[C@H]1CN(C)Cc1ccc(Oc2ccccc2)cc1	T cruzi growth-1 inconclusive | T cruzi growth-2 106 | T cruzi growth-3 114 | 3T3 cytotox inactive | NIH3T3 tox 2 106
COc1ccc(CN(C)C[C@H]2OCCCC[C@@H](C)Oc3ccc(NS(=O)(=O)c4ccccc4)cc3C(=O)N([C@@H](C)CO)C[C@H]2C)cc1	none
O=C(C[C@H]1CC[C@H]2[C@@H](COC[C@H](O)CN2C(=O)c2cccnc2)O1)NCc1ccccc1	none
COCCNC(=O)C[C@@H]1CC[C@@H](NS(=O)(=O)c2ccc(C)cc2)[C@H](CO)O1	none (no result: T cruzi growth-1)
OC[C@@H]1[C@H](c2ccc(Br)cc2)[C@@H]2CN(Cc3cncnc3)CCCCN12	T cruzi growth-1 96 | T cruzi growth-2 inactive | T cruzi growth-3 inactive | 3T3 cytotox inactive | NIH3T3 tox 2 inactive
O=C(C1CCCC1)N1CC2(C1)[C@@H](c1ccccc1)[C@@H](CO)N2Cc1cncnc1	none (no result: T cruzi growth-1)
CNC[C@H]1Oc2cc(C#Cc3ccc(F)cc3)ccc2S(=O)(=O)N([C@H](C)CO)C[C@@H]1C	none (no result: T cruzi growth-1)
OC[C@@H]1[C@H](c2ccc(Br)cc2)[C@H]2CN(Cc3ccccn3)CCCCN12	T cruzi growth-1 97 | T cruzi growth-2 99 | T cruzi growth-3 inactive | 3T3 cytotox inactive | NIH3T3 tox 2 inactive
C[C@H](CO)N1C[C@H](C)[C@@H](CN(C)Cc2ccccc2)Oc2ccc(NS(=O)(=O)c3ccc(Cl)cc3)cc2CC1=O	none
N#C[C@@H]1[C@@H](c2ccc(C#CC3CCCC3)cc2)[C@H](CO)N1C(=O)c1cccc(F)c1	none (no result: T cruzi growth-1)
O=C(C[C@@H]1C[C@@H]2c3cc(NS(=O)(=O)c4ccccc4)ccc3O[C@@H]2[C@@H](CO)O1)NCC1CC1	none
CCNC(=O)[C@H]1[C@H](CO)[C@H]2Cn3c(ccc(C4=CCCCC4)c3=O)[C@H]2N1C(=O)c1cnccn1	none
C[C@@H]1CN([C@@H](C)CO)C(=O)c2cc(C3=CCCC3)cnc2O[C@@H]1CN(C)C(=O)Nc1ccc(C(F)(F)F)cc1	T cruzi growth-1 inconclusive | T cruzi growth-2 108 | T cruzi growth-3 inactive | 3T3 cytotox inconclusive | NIH3T3 tox 2 104
C[C@@H]1CCCCO[C@H](CN(C)C(=O)c2ccncc2)[C@H](C)CN([C@@H](C)CO)C(=O)c2cc(NC(=O)Cc3ccccc3)ccc2O1	none
Cc1ccccc1S(=O)(=O)N1CCCCN2[C@H](CO)[C@H](c3ccc(-c4cncnc4)cc3)[C@@H]2C1	T cruzi growth-1 112.3 | T cruzi growth-2 101.4 | T cruzi growth-3 inactive | 3T3 cytotox inactive | NIH3T3 tox 2 inactive
C[C@@H]1CN([C@H](C)CO)C(=O)c2cc(/C=C/c3ccccc3)cnc2O[C@@H]1CN(C)S(=O)(=O)c1ccccc1	none
C[C@@H]1CN([C@H](C)CO)C(=O)c2cc(NC(=O)c3ccccc3)ccc2O[C@@H](C)CCCCO[C@@H]1CN(C)Cc1ccncc1	none
